PubChem BioAssay (NCATS)
Records with an inconclusive call do not appear. Entries that show only a call come without a potency. The source made the active and inactive calls. Calls come from the whole dose curve; as a rule, active = well fitted cell-killing curve with a large enough effect; inconclusive = small, poorly fitted or top-dose-only effect, or effect the other way; inactive = no such curve, though single readings can be large or run the other way.

Legend:
[1] = Viability qHTS for spleen associated tyrosine kinase inhibitor (SYKi) naive MV4-11 cells (AID 1963823); note: nearly all actives have a fitted effect of over 40% in size
Outline: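 SYK inhibitor-naive MV4-11 cells, 500 per well, exposed to compounds for 72 hr at 37 C, 5% CO2. Viability read as CellTiter-Glo luminescence after 10 min at room temperature.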

[2] = Viability qHTS for spleen associated tyrosine kinase inhibitor (SYKi) drug resistant MV4-11 cells (AID 1963824); note: nearly all actives have a fitted effect of over 35% in size
Outline: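 SYK-inhibitor-resistant MV4-11 AML cells were seeded at 500 per well onto compound and cultured 72 hours (37 °C, 5% CO2). CellTiter-Glo was then added, and after 10 min at room temperature, luminescence gave viability.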
Potency is the fitted concentration of half-maximal effect.

O=C(Nc1ccc(C(O)(C(F)(F)F)C(F)(F)F)cc1)c1ccc(C(F)(F)F)cc1
Potency [1]: 1840 nM (active)
Potency [2]: 1840 nM (active)

COc1cc(/C=C/C(=O)O[C@H]2[C@@H]3C=CO[C@@H](O[C@@H]4O[C@H](CO)[C@@H](O)[C@H](O)[C@H]4O)[C@@H]3[C@@]3(CO)O[C@@H]23)ccc1O
Potency [1]: inactive
Potency [2]: inactive

C=CS(=O)(=O)NC1CCN(C(=O)CNc2cc(I)c(Cl)cc2OC)CC1
Potency [1]: 3260 nM (active)
Potency [2]: 2060 nM (active)

CC1=COC(OC2OC(CO)C(O)C(O)C2O)C2C(CO)CC(OC(=O)/C=C/c3ccc(O)cc3)C12 (centres undefined)
Potency [1]: inactive
Potency [2]: inactive

C=C1C(=O)OC2/C=C(\C)CC/C=C(\C=O)C(OC)C(OC(=O)C(C)CC)C12 (centres undefined)
Potency [1]: 3210 nM (active)
Potency [2]: 2020 nM (active)

CC1(O)CC(O)C2(O)C=COC(O[C@@H]3O[C@H](CO)[C@@H](O)[C@H](O)[C@H]3O)C12 (some centres undefined)
Potency [1]: inactive
Potency [2]: inactive

CC(C)(C)c1cc(Br)cc([C@H](CC(=O)O)NC(=O)CNC(=O)c2cc(O)cc(NC3=NCC(O)CN3)c2)c1 (some centres undefined)
Potency [1]: inactive
Potency [2]: inactive
